KCNQ2 block = KCNQ2 (rat) channel inhibition. hit rate 1.1% among 310,000. CHO-K1 KCNQ2, FluxOR thallium flux, 20 min; active compounds read low. B-score at 10 µM;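 active = fluorescence ratio B-score at most minus 3 library SDs, with starting brightness B-score within 2 library SDs, cut at about -5.5 in these data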
KCNQ2 pot = potentiators of rat KCNQ2 potassium channel. O88943. CHO-K1 KCNQ2, FluxOR thallium flux fluorescence; active compounds read high. B-score at 10 µM. hit rate 0.54% among 310,000. AID 2239;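 active = fluorescence ratio B-score at least 3 SD of library B-scores, with initial fluorescence B-score within 3 of them, cut at about 5.3 in these data; same plate scores as AID 2156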;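 also: B-score of peak minus minimum over baseline fluorescence ratio after K+ and Tl+ stimulus; positive B-score means potentiation of KCNQ2 with more thallium influx and brighter signal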
KCNQ2 block conf = confirmation of rat KCNQ2 potassium channel inhibitors. shares compounds with KCNQ2 block. KCNQ2-expressing cells, thallium flux, inhibition; active compounds read low. activity change, negative = inhibition, % at 10 µM. hit rate 57% among 1,000;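 also: 0% = vehicle wells and values are ratio percent relative to vehicle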
KCNQ1 spec = selectivity of KCNQ2 inhibitors against human KCNQ1; shares compounds with KCNQ2 block; KCNQ1-expressing cells, FluxOR thallium flux fluorescence; active compounds read low; activity change, negative = inhibition, % at 10 µM; hit rate 15% among 1,000; AID 493026;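 active = activity change at least 3 SD of negative controls below their mean in both duplicate wells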;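 also: CHO cells stably transfected with KCNQ1 and depolarized by potassium stimulus; peak minus minimum fluorescence over baseline after thallium addition; 0% = vehicle negative control and -100% = blank without thallium stimulus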
Target sequence (P51787 whole entry, looked up): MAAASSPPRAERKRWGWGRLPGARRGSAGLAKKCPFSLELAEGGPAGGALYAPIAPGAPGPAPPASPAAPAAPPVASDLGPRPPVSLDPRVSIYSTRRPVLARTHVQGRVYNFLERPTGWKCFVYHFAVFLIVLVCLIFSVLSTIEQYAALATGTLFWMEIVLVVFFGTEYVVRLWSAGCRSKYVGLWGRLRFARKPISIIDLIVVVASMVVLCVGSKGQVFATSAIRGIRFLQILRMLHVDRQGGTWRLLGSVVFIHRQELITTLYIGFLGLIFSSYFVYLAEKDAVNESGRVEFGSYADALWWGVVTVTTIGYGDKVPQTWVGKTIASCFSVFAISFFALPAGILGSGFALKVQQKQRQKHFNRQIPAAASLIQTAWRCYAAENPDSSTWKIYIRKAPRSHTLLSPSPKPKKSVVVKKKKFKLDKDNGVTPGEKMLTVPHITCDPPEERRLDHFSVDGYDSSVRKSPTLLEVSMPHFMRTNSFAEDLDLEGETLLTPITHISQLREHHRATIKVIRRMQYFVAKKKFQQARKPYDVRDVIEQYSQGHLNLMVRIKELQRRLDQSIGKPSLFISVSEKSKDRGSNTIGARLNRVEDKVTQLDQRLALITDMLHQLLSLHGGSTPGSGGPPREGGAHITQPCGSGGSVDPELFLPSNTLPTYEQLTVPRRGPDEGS
CHO parental ctr = activity in parental CHO cells lacking KCNQ2; activity change, % at 10 µM; thallium flux counter-screen; active compounds read low; shares compounds with KCNQ2 block; AID 493029; hit rate 14% among 1,000;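 also: 0% = vehicle negative controls with stimulus buffer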
KCNQ2 patch conf = rat KCNQ2 inhibition confirmed by electrophysiology | shares compounds with KCNQ2 block | KCNQ2-expressing cells, automated patch clamp current | calls only at 10 µM | hit rate 49% among 550 | AID 588531
* hit, by the source's call; i = inactive; x = no result shown; + = active, no number. The list is not random: actives were taken first. Their share in the collection is about 1.6%. Unless noted, no rule for the calls is given here.

SMILES	KCNQ2 block	KCNQ2 pot	KCNQ2 block conf	KCNQ1 spec	CHO parental ctr	others
CC1CN(S(=O)(=O)c2cccc(C(=O)Nc3ccccc3N3CCCCC3)c2)CC(C)O1 (stereo not drawn)	-9.5*	-9.5	-29%*	i	i	KCNQ2 patch conf=i
CSc1nc2ccc3nc(NC(=O)c4ccc(C)cc4)sc3c2s1	i	0.66	x	x	x
CCOc1ccc(C(=O)Nc2cccc(-c3nc4cccnc4o3)c2)cc1Cl	-10*	-10	i	i	i
O=C(CCn1c(=O)[nH]c2ccsc2c1=O)N(CCc1ccccc1)Cc1ccccc1	-7.4*	-7.4	-26%*	i	i	KCNQ2 patch conf=+
Cc1ccc(C(=O)C[n+]2ccc(-c3nnc4n3CCC4)cc2)cc1	i	0.33	x	x	x
COc1cccc(NC(=O)C(C)SCc2ccccc2)c1 (stereo not drawn)	i	0.63	x	x	x
O=C(/C=C/c1cccc(Cl)c1)N1CCC(Cc2ccccc2)CC1	-11*	-11	-35%*	-41%*	-34%*	KCNQ2 patch conf=+
COc1ccc(NC(=O)CN2C(=O)NC3(CC(C)CC(C)(C)C3)C2=O)cc1S(=O)(=O)N1CCCCC1 (stereo not drawn)	-8.9*	-8.9	i	i	i
CC(NC(=O)c1ccccc1)c1nnc(SCC(=O)NC2CCCC2)n1C (stereo not drawn)	i	1.1	x	x	x
COc1ccccc1C(=O)Nc1cccc2cccnc12	i	x	x	x	x
Cc1cc(C(=O)Nc2ccccc2Cl)c2ccccc2n1	-6.9*	-6.9	-31%*	i	i	KCNQ2 patch conf=+
COc1cccc(C(=O)NC(=S)Nc2ccccc2N2CCOCC2)c1	-8.7*	-8.7	-29%*	i	i	KCNQ2 patch conf=+
CSc1ccccc1C(=O)N1CCc2ccccc2C1	i	x	x	x	x
COc1ccc(-n2c(COc3ccc4ccccc4c3)nnc2SCC(=O)NCc2ccco2)cc1	i	1.1	x	x	x
CCc1ccc(C(C)NC(=O)/C(C#N)=C\c2cn[nH]c2-c2ccccc2)cc1 (stereo not drawn)	-9.1*	-9.1	i	i	i
CSc1ccc(CN(C)CC(=O)NCc2ccccc2)cc1	i	x	x	x	x
Cc1cc(N2CCC(C)CC2)n2ncc(-c3ccccc3)c2n1	-8.3*	-8.3	-16%*	i	i	KCNQ2 patch conf=i
CCOc1ccccc1N(C(=O)c1ccccc1Cl)C1=NC(C)(C)CS1	i	x	x	x	x
CCN(Cc1ccccc1)C(c1ccc(C)cc1)c1nnnn1C(C)(C)CC (stereo not drawn)	-8.8*	-8.8	-28%*	i	i	KCNQ2 patch conf=i
COc1ccc(-c2c[n+](CC(=O)c3ccccc3)c3n2CCCCC3)cc1	i	x	x	x	x
O=C(NCCCN1CCN(c2ccc(F)cc2)CC1)NC12CC3CC(CC(C3)C1)C2	-8.2*	-8.2	i	i	i
Cc1ccc(-c2cn(S(=O)(=O)c3cccc4nsnc34)nc2N)cc1	i	2.7	x	x	x
N[C@@H](CO)c1nnc([C@H](CCC(=O)O)NC(=O)C2CCNCC2)o1	i	0.12	x	x	x
COc1ccc(C(CNC(=O)c2oc3cc(Br)ccc3c2C)N2CCCCC2)cc1 (stereo not drawn)	i	x	x	x	x
CCCCC(=O)Nc1ccc(NC(=O)c2ccccc2[N+](=O)[O-])cc1OC	i	0.96	x	x	x
SMILES	KCNQ2 block	KCNQ2 pot	KCNQ2 block conf	KCNQ1 spec	CHO parental ctr	others
COc1cc(C(=O)Nc2cccc(C)c2C)c(Br)c(OC)c1OC	-8*	-8	-24%*	i	i	KCNQ2 patch conf=+
CN(c1ccccc1)S(=O)(=O)c1ccc(C(=O)Nc2ncccc2O)cc1	i	1.1	x	x	x
COc1cc(COCC(O)CN2CCN(CCN3C(=O)c4cccc5cccc(c45)C3=O)CC2)cc(OC)c1OC (stereo not drawn)	i	0.97	x	x	x
CN(C(=O)/C=C/c1ccc2c(c1)OCO2)c1ccccc1	-6.6*	-6.6	-23%*	i	i	KCNQ2 patch conf=i
Cc1ccc(CN2CCN(/N=C/c3ccc(C)s3)CC2)c(C)c1	-7.9*	-7.9	i	i	i
CCOP(=O)(OCC)C(NC(=O)Nc1ccccc1)c1ccccc1 (stereo not drawn)	i	x	x	x	x
Cc1ccc2cc(C(c3nnnn3C3CCCC3)N3CCN(c4ccccc4)CC3)c(=O)[nH]c2c1 (stereo not drawn)	i	x	x	x	x
COc1cccc(/C=N/NC(=O)CSc2nnc(C)n2-c2ccccc2)c1O	i	x	x	x	x
COc1ccc(C2(C(=O)NCCc3ccccc3)CCCC2)cc1	i	x	x	x	x
CN1CCN(c2nc3ccccn3c(=O)c2C=C(C#N)C#N)CC1	i	x	x	x	x

Screening data as filed in PubChem.
